Measurements reported in PubChem BioAssay (Tox21).
Inconclusive results are not listed. Entries that show only a call come without a potency. Active and inactive are the calls of the source. The call rests on the fitted dose curve; in most records, active means well fitted cell-killing curve with a large enough effect in the repeat runs; inconclusive means weak or mixed curves, or effect the other way; inactive means flat fitted curve, though single readings scatter.

Experiments:
[1] = cAMP Responsive Elements (CRE) small molecule antagonists, cell-based qHTS assay: qHTS cell viability counter screen (AID 2060913); conditions: CRE-bla HEK293T viability, CellTiter-Glo luminescence, 5 h; series mostly up to 92.4 µM; further: nearly all actives have a fitted effect of over 40% in size
Summary of the method: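 Cytotoxicity read in the same wells as the CRE-bla HEK293T antagonist assay: after 3 h compound with 0.25 uM NKH477 final and 2 h beta-lactamase substrate, CellTiter-Glo luminescence measured.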

[2] = cAMP Responsive Elements (CRE) small molecule agonists, cell-based qHTS assay: qHTS cell viability counter screen (AID 2060914); conditions: CRE-bla HEK293T viability, CellTiter-Glo luminescence, 5 h; series mostly up to 92.4 µM;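 further: viability read after 3 h of compound exposure; nearly all actives have a fitted effect of over 50% in size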
Summary of the method: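 Cells are seeded and incubated 18 h, treated with compounds in DMSO for 3 h, read for the bla reporter, then given CellTiter-Glo; luminescence is measured after 30 min at room temperature.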
Potency means the concentration at half of the fitted maximal effect.

Compound	Potency [1]	Potency [2]
O=P(O)(O)c1ccccc1	inactive	inactive
CCCN(CCOc1c(Cl)cc(Cl)cc1Cl)C(=O)n1ccnc1	inactive	inactive
CC1NCCOC1c1ccccc1 (configuration not stated)	inactive	inactive
O=[N+]([O-])[O-].[Tl+]	inactive	inactive
CCCCN(CCCC)C(=S)[S-].CCCCN(CCCC)C(=S)[S-].[Zn+2]	inactive	inactive
CCC[CH2][Sn]([CH2]CCC)([CH2]CCC)[O]C(=O)c1ccccc1	5.7 µM (active)	5.45 µM (active)
OP(O)c1ccccc1	inactive	inactive
COC(=O)c1ccccc1N	inactive	inactive
Cc1cnc[nH]1	inactive	inactive
Cc1coc2c1CCC(C)C2 (configuration not stated)	inactive	inactive
ClCCOCCCl	inactive	inactive
N#CCC#N	inactive	inactive
Sc1ccccc1Cl	inactive	inactive
S=C=Nc1cccc2ccccc12	inactive	inactive
c1ccc2c(c1)oc1ccccc12	inactive	inactive
C[C@]12CCC(=O)C=C1CC[C@@H]1[C@@H]2CC[C@@]2(C)[C@H]1CC[C@]2(C)O	inactive	inactive
CN(C)c1ccc(N=Nc2ccccc2)cc1	inactive	inactive
CC(C)CC#N	inactive	inactive
O=C/C(Cl)=C(/Cl)C(=O)O	inactive	inactive
O=C(NCc1cccnc1)Nc1ccc([N+](=O)[O-])cc1	inactive	inactive
CC(=O)CCC(C)=O	inactive	inactive

Compound	Potency [1]	Potency [2]
CC1(C)[C@H](C=C(Cl)Cl)[C@@H]1C(=O)O[C@@H](C#N)c1cccc(Oc2ccccc2)c1	inactive	inactive
C[C@]12CC[C@H]3[C@@H](CCC4=CC(=O)CC[C@@]43C)[C@@H]1CC[C@@H]2C(=O)O	inactive	inactive
COC(=O)C(C)Oc1ccc(Oc2ccc(Cl)cc2Cl)cc1 (configuration not stated)	inactive	inactive
CCN(C)N=O	inactive	inactive
CC1CN1P(=O)(N1CC1C)N1CC1C (configuration not stated)	inactive	inactive
CC1(C)Cc2cccc(O)c2O1	inactive	inactive
NC(=S)c1c(Cl)cccc1Cl	inactive	inactive
C=CCBr	inactive	inactive
O=P(Cl)(Cl)Cl	inactive	inactive
N#CCCSCCC#N	inactive	inactive
CCCCOC(C)=O	inactive	inactive
C[C@]12CCC(=O)C=C1CC[C@@H]1[C@@H]2CC[C@]2(C)C(=O)CC[C@@H]12	inactive	inactive
CCCCCCCCCCCC#N	inactive	inactive
CCCCCCCCSC(=O)Oc1cc(Cl)nnc1-c1ccccc1	inactive	inactive
CCOP(=O)(O)C(N)=O	inactive	inactive
CC(C)c1ccc(NC(=O)N(C)C)cc1	inactive	inactive
O=[N+]([O-])C(Br)(CO)CO	inactive	inactive
N#Cc1ccccc1N	inactive	inactive
CC(=O)C(Cl)(Cl)Cl	26.4 µM (active)	inactive
CCOCN(C(=O)CCl)c1c(C)cccc1CC	inactive	inactive
C#C[C@]1(O)C=C[C@H]2[C@@H]3CCC4=CC(=O)CC[C@@H]4[C@H]3CC[C@@]21CC	inactive	inactive

Compound	Potency [1]	Potency [2]
CN(C)CCc1c[nH]c2ccccc12	inactive	inactive
CCC(=O)OC1(c2ccccc2)CCN(C)CC1	inactive	inactive
O=C(CBr)c1ccccc1	inactive	inactive
CCCCCCCCP(=O)(O)O	inactive	inactive
CN(C)c1ccc(C(=O)c2ccc(N(C)C)cc2)cc1	inactive	inactive
O=C(CBr)OCc1ccccc1	inactive	inactive
CCOP(=O)(CN(CCO)CCO)OCC	inactive	inactive
O=NN1CCCCC1	inactive	inactive
Oc1ccccc1Br	inactive	inactive
CCNc1nc(NC(C)C(C)C)nc(SC)n1 (configuration not stated)	inactive	inactive
C=C(Cl)CCl	inactive	inactive
O=S(=O)(O)C(F)(F)C(F)(F)C(F)(F)C(F)(F)F	inactive	inactive
CC(Cc1ccccc1)N(C)Cc1ccco1 (configuration not stated)	inactive	inactive
CN1C(=O)CCS(=O)(=O)C1c1ccc(Cl)cc1 (configuration not stated)	inactive	inactive
Cc1cc(Cl)ccc1OC(C)C(=O)O (configuration not stated)	inactive	inactive
Fc1ccc(C2(Cn3cncn3)OC2c2ccccc2Cl)cc1 (configuration not stated)	inactive	inactive
c1ccc2c(c1)sc1ccccc12	inactive	inactive
c1ccc(C2CC2)c(OCC2=NCCN2)c1	inactive	inactive
CC(CC(C#N)(c1ccccc1)c1ccccc1)N(C)C (configuration not stated)	inactive	inactive
